Artemis inh: inhibitors of human Artemis endonuclease activity | recombinant Artemis, quenched FAM hairpin cleavage fluorescence | 30,000 tested, 0.78% active | AID 686954 | Q96SD1 | inhibition, % at 10 µM;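 active means at 10 µM dose, at least 30% inhibition, measured as corrected fluorescence normalized to stimulator and neutral control wells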
Target sequence (Q96SD1 whole entry, looked up): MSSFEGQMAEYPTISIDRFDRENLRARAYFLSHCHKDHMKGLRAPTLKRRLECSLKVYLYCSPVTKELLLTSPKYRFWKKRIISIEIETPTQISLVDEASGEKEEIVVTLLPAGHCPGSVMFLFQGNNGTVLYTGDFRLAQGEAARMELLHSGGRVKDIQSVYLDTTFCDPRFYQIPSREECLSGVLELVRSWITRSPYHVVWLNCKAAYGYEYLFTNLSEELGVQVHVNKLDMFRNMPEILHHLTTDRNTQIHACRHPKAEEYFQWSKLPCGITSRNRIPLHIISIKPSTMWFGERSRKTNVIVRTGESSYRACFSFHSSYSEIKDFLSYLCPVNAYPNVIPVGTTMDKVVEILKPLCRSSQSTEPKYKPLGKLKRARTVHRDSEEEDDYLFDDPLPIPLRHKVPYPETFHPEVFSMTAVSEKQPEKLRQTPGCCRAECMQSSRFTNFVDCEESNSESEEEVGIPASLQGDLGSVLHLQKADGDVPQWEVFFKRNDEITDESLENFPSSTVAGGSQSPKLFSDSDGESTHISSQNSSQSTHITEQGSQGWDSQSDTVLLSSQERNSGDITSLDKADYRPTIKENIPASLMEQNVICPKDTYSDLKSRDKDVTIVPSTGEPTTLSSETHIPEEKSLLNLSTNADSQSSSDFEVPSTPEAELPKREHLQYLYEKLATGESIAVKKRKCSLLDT
Large screens that a line does not name were inactive. This excerpt belongs to a sample that is enriched for hits.

COc1ccc(C(CC(=O)O)NC(C)=O)cc1OC (stereo not drawn)	none
O=C1C(Nc2ccccc2)=C(N2CCCCC2)C(=O)c2ccccc21	Artemis inh 39
O=C(N/N=C\c1ccc(-c2ccccc2[N+](=O)[O-])o1)C1COc2cc3ccccc3cc2O1 (stereo not drawn)	Artemis inh 36
COc1ccccc1CN(C(=O)c1ccco1)C(C(=O)NC1CCCC1)c1ccncc1 (stereo not drawn)	Artemis inh 83
CCCC(=O)Nc1cccn(Cc2ccccc2Br)c1=O	none
O=C(Nc1ccccc1)Nc1ccc(S(=O)(=O)N2CCCCC2)cc1	none
O=c1cc(CO)oc(CN2CCN(c3ccccc3F)CC2)c1O	none
CCCC[N+](C)(C)CCC(=O)NC(C)(C)CS(=O)(=O)[O-]	none
COC(=O)C1=C(N)Oc2cc(C)n(Cc3cccnc3)c(=O)c2C1c1ccc(OC)c(OC)c1 (stereo not drawn)	none
c1ccc(Nc2nc(N3CCNCC3)nc(N3CCOCC3)n2)cc1	none
COc1cc(C)c(Cl)cc1S(=O)(=O)NCC1CCCO1 (stereo not drawn)	none
Cn1nc(C(F)(F)F)c2cc(NC(=O)OCc3ccc(C(C)(C)C)cc3)sc21	none
COc1ccc(-c2ccc(C#N)c(SCC(=O)Nc3sc4c(c3C#N)CCC4)n2)cc1	none
COC(=O)Cn1ncn2cccc2c1=O	none
Cc1cc(C)c(C(N)=O)c(Nc2ccc3c(c2)OCCO3)n1	none
COC(=O)COc1ccc(S(=O)(=O)N2CCN(c3ccccc3F)CC2)cc1	none
N#Cc1c(NC(=O)CSc2nnc(-c3ccco3)n2-c2ccccc2)sc2c1CCC2	Artemis inh 36
O=C(O)CCN1C(=O)/C(=C/c2ccc(-c3nc4ccccc4s3)o2)SC1=S	none
COC(=O)c1sccc1NC(=O)c1c(C)cc(=O)oc1C	none
CC(C)COP(=O)(OCC(C)C)C(O)c1ccccc1F (stereo not drawn)	none
CC(=O)NC12CC3CC(C1)CC(C(=O)OCC(=O)c1ccc4c(c1)OCCO4)(C3)C2	none
CCOC(=O)N1CCN(Cc2nc(N)nc(Nc3ccc(Oc4ccccc4)cc3)n2)CC1	Artemis inh 39
CCC(C)C(NC(=O)C(C)NC(=O)CNC(=O)CNC(=O)OCc1ccccc1)C(=O)OC (stereo not drawn)	none
Cc1ccc(-c2nc(=S)c3c(n2CCN2CCOCC2)CC(C)(C)OC3)cc1	none
CSc1nc2ccc(S(=O)(=O)NC3CCCCC3)cc2s1	none
COc1cccc(/C=N/n2c(C)nc3ccccc3c2=O)c1O	none
Cc1ccc(/C=N\NC(=O)C2COc3cc4ccccc4cc3O2)o1 (stereo not drawn)	none
Cc1c(C(=O)N2CCOCC2)sc2ncn(CC(=O)N3CCC(C)CC3)c(=O)c12	none
CCO/C(C)=N/n1c2nc3ccccc3nc2c2c(=O)n(C3CCCC3)c(C)nc21	none
CCOC(=O)N1CCN(c2nc3ccccc3nc2C(C#N)S(=O)(=O)c2ccc(C)cc2)CC1 (stereo not drawn)	Artemis inh 33
N#Cc1nc(-c2ccc(OCc3ccccc3)cc2)oc1NCc1ccco1	none
CCOc1ccc2[nH]c(=O)c(CN(CCO)C(c3nnnn3C3CCCCC3)C(C)C)cc2c1 (stereo not drawn)	none
Cc1ccc(C(=O)N/C(=C\c2ccc(-c3cc(Cl)ccc3Cl)o2)C(=O)NCc2cccnc2)cc1	Artemis inh 34
Cc1cccc(C(=O)N2CCN(c3ccc([N+](=O)[O-])c(N4CCOCC4)c3)CC2)c1	none
Cc1ccc(C(=O)c2c(C)oc3c2C(=O)C(=O)c2ccccc2-3)cc1	Artemis inh 55
O=C(Nc1ccc(N2CCCCC2)cc1)c1ccc(F)cc1	none
C/C(=N\OC(=O)c1ccc(C)cc1)c1sc(C)nc1C	none
COC(=O)c1ccc(Cl)c(NC(=O)CN(c2ccc(OC)cc2)S(=O)(=O)c2ccccc2)c1	none
CCn1c(NN)nc2sc3c(c2c1=O)CCC3	none
CC(C)C(=O)Nc1ccc(N2CCCC2)cc1	none
Cc1nc2ccccc2nc1N1CCOCC1	none
Cc1ccc(NC(=O)CN(C)Cc2nc3ccccc3c(=O)[nH]2)c(Br)c1	none
Cc1cc(/C=N/n2cnnc2)c(C)n1-c1ccc(OCc2ccc(Cl)cc2Cl)cc1	Artemis inh 42
O=C(N/N=C/c1ccco1)c1cc(-c2ccc3ccccc3c2)n[nH]1	none
Cc1ccc(OC(=O)c2ccc(Br)o2)cc1	none
CC(C)CCn1c(NCCN(C)C)nc2c1c(=O)[nH]c(=O)n2C	none
COc1cccc(NC2CC(=O)N(CCc3ccccc3)C2=O)c1 (stereo not drawn)	none
CCN1C(=O)/C(=C2/C=Cc3ccccc3N2C)OC1=S	none
COC(=O)c1ccc(CN2C(=O)NC3(CCCc4ccccc43)C2=O)o1 (stereo not drawn)	none
O=C(Nc1ccc(N2CCCC2)cc1)C(c1ccccc1)c1ccccc1	Artemis inh 52
Cc1cccc(N(Cc2cc3ccccc3[nH]c2=O)C(=O)c2ccco2)c1C	none
O=C(Nc1nnc(CCN2CCCCC2)s1)C1CCCCC1	none
Cc1ccccc1C(=O)c1cccn1CC(=O)N1CCCCCC1	none
O=C(N/N=C\c1ccc(Cl)s1)c1cccs1	none
CCOC(=O)c1c(NC(=O)CSc2nnc3c(n2)[nH]c2ccccc23)sc2c1CCN(C)C2	Artemis inh 42
Cc1cccc(C(=O)N2CCN(c3ccc([N+](=O)[O-])c(NCc4ccco4)c3)CC2)c1	none
O=C1C(N2CCOCC2)=C(n2nnc3ccccc32)C(=O)c2ccccc21	Artemis inh 36
CCC(=O)Nc1ccc(N2CCN(Cc3ccccc3)CC2)cc1	none
COc1ccc(C2C(C#N)=C(N)Oc3c2c(C)nn3-c2ccccc2)cc1Cn1nc(C)c([N+](=O)[O-])c1C (stereo not drawn)	none
Cc1ccc(C(=O)Nc2ccc(Cc3ccncc3)cc2)cc1[N+](=O)[O-]	none
O=C(Nc1ccccc1)c1cc(-c2ccccc2Cl)no1	none
O=C(CN(Cc1ccco1)C(=O)CNS(=O)(=O)c1ccc(F)cc1)NCc1ccc(F)cc1	none
Cc1ccc(/C(O)=C2\C(=O)C(=O)N(c3cc(C)on3)C2c2cccc(Br)c2)cc1 (stereo not drawn)	none
O=C(NCc1ccc2c(c1)OCO2)c1cccc(Cl)c1	none
COc1cccc(-c2cc(C(F)(F)F)n3ncc(C(=O)O)c3n2)c1	none
Cc1[nH]n2c(=O)cc(-c3ccc([N+](=O)[O-])cc3)nc2c1-c1ccccc1	Artemis inh 32
Cn1cccc1/C=N/n1c(-c2ccccc2)n[nH]c1=S	none
Clc1ccc(-c2cn3cccnc3n2)cc1	none
N#Cc1c(-c2ccccc2)nc2n(-c3ccccc3)nc(C(=O)Nc3ccccc3)n2c1=O	none
COc1ccc(C(=O)Nc2ccc(N3CCCC3)cc2)cc1	Artemis inh 62
Cn1c(Cc2cccs2)nnc1SCC(=O)N1CCc2ccccc21	none
O=C(O)CCCC(=O)N1CC(=O)Nc2ccccc21	none
NC(=O)CSc1nnc(-c2cc(-c3cccs3)nc3ccccc23)o1	none
COc1ccccc1C(=O)Nc1ccc(N2CCN(Cc3ccccc3)CC2)cc1	none
CCCCC(=O)Nc1ccc(N2CCCC2)cc1	Artemis inh 44
CCn1c(SCC(=O)Nc2oc(-c3ccccc3)c(-c3ccccc3)c2C#N)nnc1-c1ccco1	none
CCOC(=O)c1cc2ccc(OC)cc2oc1=O	none
Oc1c(C(Nc2ccccn2)c2ccccn2)ccc2cccnc12 (stereo not drawn)	Artemis inh 38
CC(NC(=O)c1ccco1)C1COc2ccccc2O1 (stereo not drawn)	none
Cc1ccc(C(=O)N2CCN(c3ccc([N+](=O)[O-])c(NCc4ccco4)c3)CC2)cc1	Artemis inh 31
CCNC(=O)N1C(=O)C2(OCCO2)c2ccccc21	none
CC(C)(C)Nc1nc(NN)nc(NC(C)(C)C)n1	Artemis inh 43
Cn1c(=O)c2c(ncn2CC(=O)N2CCc3ccccc3C2)n(C)c1=O	none
Cc1ccc(C(=O)c2cn[nH]c2-c2ccccc2O)cc1	none
COc1cccc(C2CC(c3ccc(Cl)cc3Cl)Nc3nc(N)nn32)c1 (stereo not drawn)	none
COc1cccc(/C=N/n2c(SC)nnc2-c2ccccc2)c1OC	none
CCCC(=O)Nc1ccc(N2CCOCC2)cc1	none
CCCOc1ccc(N)cc1N	Artemis inh 31
